Here are results for twelve compounds from PubChem BioAssay (NCATS).

Where “and” joins values, the source holds several entries; their conditions need not be identical. Equal values may be shown once. Inconclusive results are not listed. Entries that show only a call come without a potency. Calls of active or inactive are those of the source. The call rests on the fitted dose curve; in most records, active means well fitted cell-killing curve with a large enough effect; inconclusive means small, poorly fitted or top-dose-only effect; inactive means no such curve, though single readings can be large or run the other way.
Potency means the concentration at half of the fitted maximal effect.

The experiment is described as follows: qHTS of pediatric cancer cell lines to identify multiple opportunities for drug repurposing: Confirmatory screen for BT-37 cells (AID 1347117). Further: nearly all actives have a fitted effect of over 55% in size. The settings on record: BT-37 pediatric cancer cells, viability; series mostly up to 45.9 µM. From the text:
Drug repurposing or repositioning has been offered as a strategy for drug development in oncology programs. This approach has special potential for childhood cancers and other rare or orphan diseases, where the expected return on new drug development has been a disincentive to pharmaceuticals.
In this project we exploit the poly-pharmacology of drugs to discover new indications via phenotypic screening of a panel of 19 well-characterized cell lines derived from solid tumors seen in children and adolescents. The goal is to identify approved drugs with previously unrecognized anticancer properties that has the potential to reveal new mechanisms and biological processes involved in carcinogenesis or drug resistance. We employed a titration-based paradigm (quantitative high-throughput screening or qHTS), where all compounds were tested at multiple concentrations for their effect on cell viability. Concentration-response curves (CRCs) were derived directly from the primary screen, and both potency and efficacy values were used to identify compounds with robust bioactivity profiles. We screened the NIH Chemical Genomics Center (NCGC) Pharmaceutical Collection (NPC) and Mechanism Interrogation Plate (MIPE) small molecule collections of approved and investigational compounds against these cell lines; and measured metabolically active cells after 48 hours of compound treatment as a proxy for cell viability.
Assay Submitter: Nathalia J. Martinez, National Center for Advancing Translational Sciences, National Institutes of Health, Rockville, MD, USA; email: natalia.martinez@nih.gov
[1] Shen, M et al. Quantitative high-throughput phenotypic screening of pediatric cancer cell lines identifies multiple opportunities for drug repurposing. Oncotarget 2017 Dec 19;9(4):4758-4772. PMID 29435139.
The cells were obtained from University of North Carolina (UNC), Pediatric Preclinical Testing Program (PPT), and Coriell Institute (CI).
qHTS cell viability assay:
Cells were assayed in growth media at a density of 500-1,000 cells/well. Five microliters of cells were dispensed into 1,536-well, white, solid-bottom, TC-treated plates (Greiner Bio One) using a multidrop dispenser and incubated at 37 degrees C, 5% CO2, under a humidified atmosphere for 5 hours. Twenty-three nanoliters of compounds and controls (neutral control DMSO or positive control bortezomib at final concentration of 2.3 µM) were subsequently transferred by Kalypsys pintool. For primary screens, the MIPE collection was tested at 11-point dilutions (final concentrations range from 0.78 nM to 46 µM) and the NPC collection at 8-point dilutions (final concentrations range from 0.59 nM to 46 µM). Compounds tested in follow-up screens were assayed at 11-point dilutions. Cells were incubated for 48 hours, followed by addition of 3 µL of CellTiter-Glo (Promega). After a 15 min incubation at room temperature, samples were analyzed for luminescence intensity using a ViewLux High-throughput CCD imager equipped with clear filters.
On the technique in general: In qHTS, concentration-response curves come from the screen itself.
As for `C[C@@H]1O[C@@H](O[C@@H]2C=C3CC[C@@H]4[C@H](CC[C@]5(C)[C@@H](c6ccc(=O)oc6)CC[C@]45O)[C@@]3(C)CC2)[C@H](O)[C@H](O)[C@H]1O`, the Potency is 0.0147 µM (active).

For `CC1Sc2c(C(=O)O)c(=O)c3cc(F)c(N4CCNCC4)cc3n21` (configuration not stated), the Potency result was “inactive”.

Take `CN(C)C(=S)SSC(=S)N(C)C`: the Potency is 1.04 µM (active).

As for `CC[n+]1c(-c2ccccc2)c2cc(N)ccc2c2ccc(N)cc21`, the Potency was 1.04 µM (active).

On to `CCc1ccc(C2CCNCC2)cc1`, for which the Potency result is “inactive”.

`COc1ccc2c(C(=O)c3ccc(Cl)cc3)c(C)n(CC(=O)O)c2c1`: the Potency entry was “inactive”.

`CCCCCCCCCCCC[N+](C)(C)CCOc1ccccc1`: the Potency was 20.8 µM (active).

Consider `Cc1ccc([N+](=O)[O-])[c]2c1[O][Hg]2`, for which the Potency is 1.47 µM (active).

On to `C[C@@H]1C[C@@H]([C@H](O)CC2CC(=O)NC(=O)C2)C(=O)[C@@H](C)C1`, for which the Potency is 1.04 µM (active) and 1.17 µM (active).

Turning to `ClC1=C(Cl)C2(Cl)C(CBr)CC1(Cl)C2(Cl)Cl` (configuration not stated), the Potency result was “inactive”.

Regarding `COC(=O)C1=CCCN(C)C1`, the Potency result is “inactive”.

In the case of `CCCCCCCCC(=O)NCc1ccc(O)c(OC)c1`, the Potency entry is “inactive”.
